The list is not random: actives were taken first. Their share in the collection is about 2.9%.
MmCpn inh = Inhibitors of TCP-1 ring complex (TRiC) of Methanococcus maripaludis (MmCpn): qHTS. Chaperonin Mm-Cpn (Methanococcus maripaludis). purified Mm-Cpn ATPase, ADP Transcreener TR-FRET. Potency, µM (series often up to 76.9 µM), without a hit: at the top dose activity, negative = inhibition, usual class: inhibitors. 0.031% of 330,000 active. AID 504842, 2011; active means well fitted inhibition curve with a large enough effect; inconclusive means small, poorly fitted or top-dose-only effect; further: potency means the concentration at half of the fitted maximal effect; on the % scale 0 is the no-effect control and ±100 the full control effect; nearly all actives have a fitted effect of over 80% in size
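25 nM Mm-CPN + cpd, 10 min 37°C; + 10 uM ATP, 30 min 37°C; buffer 30 mM Tris pH 7.4, 100 mM KCl, 5 mM MgCl2, 1 mM DTT; Transcreener ADP HTRF detection 30 min RT.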
DRD3 antagonist = qHTS of D3 Dopamine Receptor Antagonist: qHTS; max response, negative = inhibition, %; AID 652054, 2013; 2.5% of 360,000 active; D(3) dopamine receptor (Homo sapiens), P35462; D3R cells, DiscoveRx beta-arrestin luminescence, antagonist mode; hits give low values; in the data active means max response below about -50%; inconclusive means no clear call, values can overlap the other calls; further: on the % scale 0 is the no-effect control and ±100 the full control effect
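Cells plated overnight at 1500 cells/well, then exposed to library compounds with dopamine controls for 90 minutes at 37 degrees C. DiscoveRx reagent added for 30–60 minutes at room temperature; luminescence read, quantitative HTS format.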
TSG101-PTAP inh = qHTS Assay for Iinhibitors of HIV-1 Budding by Blocking the Interaction of PTAP/TSG101; Potency, µM (top dose mostly 115 µM), without a hit: at the highest dose activity change, negative = inhibition, usual class: inhibitors; AID 493005, 2010; Fluorescence polarization, FITC-PTAP peptide / Tsg101 binding; 340,000 tested, under 10 active; active means well fitted inhibition curve with a large enough effect in the main read-out, with a control signal flat, not every such curve was filed as active; inconclusive means small, poorly fitted or top-dose-only effect, or effect the other way, or a change in a side signal; inactive means no such curve, though single readings can be large or run the other way; further: potency means the concentration at half of the fitted maximal effect; % of control where 0% means no effect
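Tsg101 binding domain (10 uM final) was mixed with compound and a FITC-labeled PTAP peptide (50 nM final) in HEPES pH 7.5 buffer with NaCl, Tween 20, EDTA and TCEP; fluorescence polarization was read after 20 min at r.t.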
Rango complex inh = qHTS Assay for Inhibitors of Rango (Ran-regulated importin-beta cargo) - Importin beta complex formation; Potency, µM (titrated, usually from 92.2 µM), without a hit: at the top dose inhibition of complex formation; 0.031% of 340,000 active; Importin subunit beta-1 (Homo sapiens), Q14974; Rango CFP/YFP FRET sensor + importin beta, 45 min;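 further: potency means the concentration at half of the fitted maximal effect; 0% = DMSO wells and 100% = buffer wells lacking importin beta; nearly all actives have a fitted effect of over 15% in size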
Target sequence (Q14974 whole entry, looked up): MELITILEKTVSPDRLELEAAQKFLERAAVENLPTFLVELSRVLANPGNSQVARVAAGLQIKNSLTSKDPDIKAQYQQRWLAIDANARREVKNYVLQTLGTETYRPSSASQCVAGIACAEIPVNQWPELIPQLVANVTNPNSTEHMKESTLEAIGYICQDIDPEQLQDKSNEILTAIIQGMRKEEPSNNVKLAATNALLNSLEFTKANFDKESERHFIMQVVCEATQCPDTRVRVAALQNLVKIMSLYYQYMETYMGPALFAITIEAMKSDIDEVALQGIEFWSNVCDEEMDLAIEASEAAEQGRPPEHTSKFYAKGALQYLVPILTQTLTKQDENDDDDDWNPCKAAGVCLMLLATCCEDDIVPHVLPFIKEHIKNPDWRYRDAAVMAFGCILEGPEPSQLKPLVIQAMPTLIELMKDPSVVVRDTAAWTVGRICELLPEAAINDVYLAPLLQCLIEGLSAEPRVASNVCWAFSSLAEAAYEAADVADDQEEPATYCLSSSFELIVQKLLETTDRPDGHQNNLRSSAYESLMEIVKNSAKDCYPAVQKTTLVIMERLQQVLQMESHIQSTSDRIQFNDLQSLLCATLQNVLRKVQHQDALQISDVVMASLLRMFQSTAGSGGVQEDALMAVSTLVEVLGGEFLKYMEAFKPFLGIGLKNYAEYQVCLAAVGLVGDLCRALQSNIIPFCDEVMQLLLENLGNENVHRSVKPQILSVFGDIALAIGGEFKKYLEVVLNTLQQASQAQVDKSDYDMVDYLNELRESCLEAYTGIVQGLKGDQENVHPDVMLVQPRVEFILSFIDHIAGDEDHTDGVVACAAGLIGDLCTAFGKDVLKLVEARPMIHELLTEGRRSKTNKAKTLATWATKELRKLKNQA
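FRET biosensor (snurportin 1 IBB flanked by EYFP and cerulean), 50 nM, with compound 5 min, then 0.125 microM importin beta in PBS, 1 mM DTT, 0.02% Tween-20, 0.1% BSA. CFP/YFP ratio read after 45 min at room temperature; pre-read flags interference.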
DRD3 agonist = qHTS of D3 Dopamine Receptor Agonist: qHTS; D(3) dopamine receptor (Homo sapiens), P35462; D3R DiscoveRx beta-arrestin cells, luminescence, 90 min; max activation, %; 0.58% of 410,000 active; AID 652048, 2013; in the data active means max activation above about 30%; further: 0% is about no effect
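Agonist-mode cell screen: cells plated at 1500/well and incubated overnight at 37 °C, then exposed to library compounds for 90 min at 37 °C. Detection reagent was added for 30–60 min at room temperature, and luminescence was read.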
Rango release inh = qHTS Assay for Inhibitors of RanGTP induced Rango (Ran-regulated importin-beta cargo) - Importin beta complex dissociation; Snurportin-1 (Homo sapiens) + GTP-binding nuclear protein Ran (Homo sapiens) + Importin …; Biochemical FRET Rango-importin beta, RanGTP-induced dissociation; Potency, µM (series often up to 46.1 µM), without a hit: at the highest dose activity change, negative = inhibition; 0.071% of 340,000 active; AID 540253, 2011; further: potency means the concentration at half of the fitted maximal effect; % of control where 0% means no effect; nearly all actives have a fitted effect of over 45% in size
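Quantitative HTS using a FRET biosensor: 0.1 uM Rango, 0.25 uM importin beta, 0.6 uM Ran, 2 mM GTP, 0.2 uM RCC1 final, PBS with DTT, Tween-20 and BSA. Post-read taken 45 min after Ran addition.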
* marks the source's active call; other numbers are inactive results; ? = inconclusive; · = no result shown. Unless noted, the call rests on the fitted dose curve.

SMILES | MmCpn inh | DRD3 antagonist | TSG101-PTAP inh | Rango complex inh | DRD3 agonist | Rango release inh
Cc1ccc2[nH]c(-c3ccccc3)c(CN3CCN(C)CC3)c(=O)c2c1 | 2% | -76* | 1% | 3% | -8 | -6%
COc1ccccc1-c1cc(C(=O)NC(C)c2ccccc2)no1 (stereo not given) | 0% | -58* | · | -2% | -29 | -2%
COc1cc(/C=C2\CCCc3c2nc2ccccc2c3C(=O)O)cc([N+](=O)[O-])c1O | -8% | -100* | -6% | 8% | -30 | 7%
C[C@H](CO)N1C[C@H](C)[C@@H](CN(C)CC2CC2)Oc2c(NC(=O)C3CC3)cccc2C1=O | · | -15 | 0% | -1% | 33* | -18%
COc1ccc(-c2cc3c(=O)n(CC(=O)NCCCN4CCN(Cc5ccccc5)CC4)ncn3n2)cc1 | -1% | -67* | 3% | 0% | -15 | -1%
CCN(CC)S(=O)(=O)c1ccc2nc(NC(=O)c3ccco3)sc2c1 | -5% | 1 | -4% | -1% | 4 | -6%
COc1ccccc1N1CCN(CCc2n[nH]c(=S)n2-c2ccccc2)CC1 | 0% | -80* | -9% | -1% | -38 | 7%
O=C1NC[C@H](Cc2ccccc2)N(CC2CCN(CCc3ccc(-c4ccccc4)cc3)CC2)C1=O | · | -78* | -4% | -3% | -46 | -18%
Clc1ccccc1OCCCCN1CCCC1 | -3% | -85* | -1% | -3% | -29 | -7%
CCOC(=O)c1cc(C)n(CC2CCC(C(=O)Nc3ccc(OC)cc3)CC2)c1C (stereo not given) | · | · | · | · | 30* | ·
CCOC(=O)N1CCC(NCCNC(=O)c2ccccc2Cl)CC1 | -1% | ? | -1% | 7% | -2 | 2%
Cc1cc(O)ccc1C1(c2ccc(O)cc2C)OC(=O)c2ccccc21 | 2% | -5 | -2% | -1% | 2 | 5%
O=C(NCCN1CCC(n2c(=O)[nH]c3ccccc32)CC1)c1cccc2c1-c1ccccc1C2=O | · | 0 | · | · | -14 | ·
O=C(Nc1c(C(=O)N2CCN(c3ccccc3)CC2)oc2ccccc12)c1ccc(Br)o1 | · | · | · | · | -3 | ·
CC1CCN(CCOc2cccc(Br)c2)CC1 | 0% | -75* | -1% | 6% | 3 | 1%
CCOc1ccccc1C1N=C(N)Nc2nc3ccccc3n21 (stereo not given) | · | · | · | · | 2 | ·
CC(C)(C)C(=O)OCC(=O)[C@H]1CC[C@H]2[C@@H]3CCC4=CC(=O)CC[C@]4(C)[C@H]3CC[C@]12C | · | · | · | · | -5 | ·
CCOc1ccc(NC(=O)c2ccc3c(SCC(=O)O)c4c(nc3c2)CCC4)cc1 | · | · | · | · | -11 | ·
O=C1NC(CCc2ccccc2)C(=O)N1Cc1ccc(Br)cc1 (stereo not given) | 3% | -71* | 0% | 1% | 0 | -2%
COc1ccc(NC(=O)c2cc(C3CCCCN3C(=O)C3CCCCC3)on2)c(C)c1 (stereo not given) | · | -15 | · | · | 0 | ·
CC(C)C[C@H]1CNC(=O)C(=O)N1CC1CCN(CCC(C)(C)C)CC1 | · | -20 | -11% | -4% | -18 | -18%
Cc1cc(C)n2cc(CSc3nc4cc(Cl)ccc4o3)nc2n1 | -1% | -51* | -3% | -1% | -1 | 11%
CCc1ccc(NC(=O)NCC2CCN(Cc3cccc(Cl)c3)CC2)cc1 | 1% | -52* | 2% | 2% | -4 | -8%
CCOc1ccc(/C=C2\SC(=O)N(CCNC(=O)C3COc4ccccc4O3)C2=O)cc1OC (stereo not given) | 2% | 105 | 0% | ? | 50* | -5%
COc1cc(/C=C/CN2CCN(Cc3ccc(C)o3)C(CCO)C2)ccc1O (stereo not given) | 4% | -61* | -12% | 0% | -51 | 3%
SMILES | MmCpn inh | DRD3 antagonist | TSG101-PTAP inh | Rango complex inh | DRD3 agonist | Rango release inh
CCC(C)c1ccc(NC(=S)Nc2ccc(OC)cc2C)cc1 (stereo not given) | 1% | -133* | -1% | 0% | 23 | -3%
CCc1cccc(NC(=O)CCS(=O)(=O)c2ccc(C)cc2)c1 | · | · | · | · | 7 | ·
Cc1cc(N2CCN(C)CC2)nc(-c2ccccc2O)n1 | 0% | -28 | -7% | 3% | -10 | 1%
COc1cc(/C=N/NC(=O)COc2cccc(F)c2)ccc1OS(=O)(=O)c1ccc(C)cc1 | 1% | -53* | -2% | -4% | -9 | -9%
O=C(CSc1nnc(-c2ccc(C(F)(F)F)cn2)o1)Nc1ccccc1Cl | -1% | 3 | -6% | -1% | 5 | 10%
Cc1ccc(S(=O)(=O)/C(C#N)=C/c2c(N3CCC(C(N)=O)CC3)nc3c(C)cccn3c2=O)cc1 | 1% | ? | -2% | ? | 3 | ?
Cc1cc(Cl)ccc1C(O)c1ncc(-c2ccccc2Cl)[nH]1 (stereo not given) | · | 18 | · | · | 9 | ·
COc1cccc(CNC(=O)Cn2c(SCC(=O)Nc3ccc(C)c(C)c3)nc3ccccc32)c1 | · | · | · | · | 1 | ·
Cn1c(CCN2CCCC2)nc2cc(NS(=O)(=O)c3ccc(F)cc3)ccc21 | · | 17 | · | · | 1 | ·
COc1cc(OC)c(CNC2CCCCCC2)cc1Br | 2% | -62* | -10% | 2% | -22 | 2%
CCCC(=O)Nc1c(I)cc(I)c(CC(CC)C(=O)O)c1I (stereo not given) | · | · | · | · | 6 | ·
CC(=O)c1cc2cccc(OC3(C)CCN(Cc4ccc5ccccc5c4)C3)c2o1 (stereo not given) | · | -70* | · | · | -16 | ·
COc1cc(NC(=O)Cn2cc(S(=O)(=O)c3ccccc3)c(=O)c3ccccc32)cc(OC)c1 | · | · | · | · | -8 | ·
COc1ccc(CCNc2nc3c(c(=O)n(C)c(=O)n3C)n2Cc2ccccc2Cl)cc1OC | · | · | · | · | 2 | ·
CCOc1ccccc1CN1CCN(CCCc2ccccc2)CC1CCO (stereo not given) | -3% | -73* | -1% | -2% | -21 | 12%
CN1CCc2c(sc(NC(=O)C3CCN(S(=O)(=O)c4cccs4)CC3)c2C(N)=O)C1 | -3% | 0 | -1% | ? | 5 | ?
COc1ccc(O)c(C2Nc3ccccc3-n3c(-c4ccccc4)c4c(=O)n(C)c(=O)n(C)c4c32)c1 (stereo not given) | · | · | · | · | 45* | ·

Source: PubChem BioAssay (National Center for Advancing Translational Sciences (NCATS))
